Active and inactive are the calls of the source.
Assay: resazurin metabolic signal in A549 cells – cell-based, resazurin fluorescence, 24 h, PK04 Diversity Set, profiling panel (AID 1171)
Settings: A549 viability, higher = more signal, called active from +8 up or from −8 down
Further: test concentration not given here.

SMILES | z-score
Cc1ccc(S[C@]2(C(=O)NCc3ccccc3)CC(=O)N(Cc3ccccc3C(F)(F)F)[C@@H]2c2ccc(CO)cc2)cc1 | -1.35 (inactive)
CCCN1C(=O)[C@]2(CCC(=O)OC(C)(C)C)N=C(c3ccc(OCCCO)cc3)O[C@@H]2c2ccccc21 | -0.965 (inactive)
C[N+](C)(C)CCCC[C@@H]1NC(=O)[C@H]2C[C@@H](C(=O)NCCCCCNC(=O)CS)[C@@H](c3cccc(OCCO)c3)N2C1=O | -0.219 (inactive)
CO[C@H]1O[C@H](CO)[C@@H](OC(=O)Nc2ccccc2-c2ccccc2)[C@H](OC(=O)Nc2ccccc2)[C@H]1OC(=O)Nc1ccccc1 | -3.34 (inactive)
CC(C)=C1C(=O)C(c2ccccc2)=C2CN3C(=O)N(CCc4ccccc4)C(=O)[C@]3(C)[C@H]21 | -0.337 (inactive)
C[C@]1(C(=O)O)c2ccccc2C(=O)N(Cc2cc(F)cc(C(F)(F)F)c2)[C@H]1c1ccc(CO)cc1 | 1.27 (inactive)
CN(C)CCCNC(=O)[C@@]1(Cc2ccccc2I)c2ccccc2C(=O)N(C2CCCCC2)[C@H]1c1ccc(CO)cc1 | -6.91 (inactive)
C#CCN1[C@@H](Cc2ccccc2)C(=O)O[C@H](Cc2ccccc2)[C@@H]1/C=C/C1CC1 | 3.08 (inactive)
CCCc1cc2c(n1CCc1ccc(Cl)cc1)C(C)C1CN(C(=O)c3ccccc3)C(C)(C(=O)OC)C21 (stereo not given) | -1.94 (inactive)
CN1C(=O)[C@@H]2[C@@H](CC(COc3ccccc3)=C3[C@@H](CCc4ccccc4)OB(O)C[C@@H]32)C1=O | -0.453 (inactive)
CC(C)(C)OC(=O)CC[C@]1(C(=O)NCC(O)CO)N=C(c2ccc(OCCCO)cc2)O[C@H]1c1ccccc1N=[N+]=[N-] (stereo not given in full) | 0.35 (inactive)
COc1ccc([Si](C)(C)[C@H]2[C@H](CC(=O)N3CCC[C@H]3CO)O[C@@]3(C(=O)N(Cc4ccc(N5CCCCC5=O)cc4)c4ccccc43)[C@@H]2C)cc1 | -0.421 (inactive)
C=CCOC(=O)[C@H]1[C@@H]2C(=O)O[C@@H](c3ccccc3)[C@@H](c3ccccc3)N2[C@@H](c2ccc(OCCOC(=O)[C@@H]3C[C@@H]4C(=O)N[C@@H](CCCC[N+](C)(C)C)C(=O)N4[C@@H]3c3ccc(O)cc3)cc2)[C@]12C(=O)Nc1ccc(I)cc12 | 0.281 (inactive)
O=C(NCc1ccc(F)cc1)[C@H]1C[C@H]2C(=O)N3CCC[C@H]3C(=O)N2[C@H]1c1ccc(O)cc1 | -0.0909 (inactive)

Assay: resazurin metabolic signal in HepG2 cells – cell-based, resazurin fluorescence, 24 h, PK04 Diversity Set, profiling panel (AID 1172)
Settings: HepG2 viability, higher = more signal

SMILES | z-score
COC(=O)[C@@]1(Cc2ccc(F)cc2)[C@H]2c3cc(C(=O)N(C)C)n(CCc4ccc(O)c(O)c4)c3C[C@H]2CN1C(=O)c1ccccc1 | 0.515
CCOC(=O)C1=CC[C@@H](c2ccc(OC)cc2)N(S(=O)(=O)c2ccc(C)cc2)[C@H]1c1ccc(C)cc1 | 0.164
[N-]=[N+]=NCc1ccccc1[C@@H]1OC(c2ccc(OCCCO)cc2)=N[C@]1(Cc1ccccc1N=[N+]=[N-])C(=O)O | 0.495
COC(=O)[C@@]1(Cc2ccccc2)[C@H]2c3cc(C(=O)N(C)C)n(CCSC(=N)N)c3C[C@H]2CN1C(=O)c1ccccc1 | -0.436
Cc1ccc(S[C@]2(C(=O)NC(C)C)CC(=O)N(C3CCCCC3)[C@@H]2c2ccc(CO)cc2I)cc1 | 0.748
COC(=O)C(CC#Cc1ccc2c(c1)[C@]1(C(=O)N2)[C@H](C(=O)N2CCc3cc(OC)c(OC)cc3C2)[C@H]2C(=O)O[C@H](c3ccccc3)[C@H](c3ccccc3)N2[C@@H]1c1ccccc1OCCO)C(=O)OC | -0.553
C=CC[C@@]12N=C(c3ccc(OCCCO)cc3)O[C@@H]1c1ccccc1N(CCC)C2=O | 0.167
CCC(CC)C(O)C1C=CC2C(=O)N(c3ccccc3)C(=O)C2N1Nc1ccccc1F (stereo not given) | 0.85
C=C(COC)/C(=C/C[C@H](OC(C)=O)c1ccccc1OCCO)c1cc(C(=O)OC)ccc1OC | -0.216
CN(C)CCCC[C@@H]1NC(=O)[C@@H]2C[C@H](C(=O)NCCCCCN)[C@H](c3cccc(OCCO)c3)N2C1=O | 0.881
COC(=O)C[C@H]1O[C@@]2(C[C@@H]1[Si](C)(C)C)C(=O)N(C)c1ccccc12 | 0.791
NC(=O)N1C(=O)C2C(C1=O)C1C=C(CCCO)C2C(C2CC2)N1Cc1sc2ccccc2c1Cl (stereo not given) | 0.146
CCOC(=O)C1=CCC(c2cc3ccccc3[nH]2)N(CCN2CC(C(=O)OCC)=CCC2c2cc3ccccc3[nH]2)C1 (stereo not given) | -0.474
COCC(=C=CC[C@H](O)c1ccccc1OCCO)C[C@H](O)COCc1ccccc1 | 0.0129
COc1ccc([Si](C)(C)[C@@H]2[C@@H](CC(=O)N3CCC[C@H]3CO)O[C@]3(C(=O)N(Cc4ccc(N5CCOC5=O)cc4)c4ccccc43)[C@H]2C)cc1 | -1.39
C=C(CCCC)C(=O)CC[C@H](OC(=O)c1ccccc1-c1ccccc1C(=O)O)c1ccc(OCCO)cc1 | 0.359
COC(=O)[C@@]1(Cc2ccc(F)cc2)[C@H]2c3cc(C(=O)N4CCCC4)n(Cc4ccccn4)c3C[C@H]2CN1C(=O)c1ccccc1 | -1.52
O=C1NC(=O)C2C1C=CC(C(O)c1ccc([N+](=O)[O-])cc1)N2Nc1ccccn1 (stereo not given) | -0.731

SMILES | z-score
CCCC#C[Si](O[C@H](CC)c1cn(Cc2ccccc2)nn1)(C(C)C)C(C)C | -0.394
COCCCNC(=O)[C@@]1(CCC(=O)OC(C)(C)C)COC(c2ccc(OCCCO)cc2)=N1 | 1.18
C=C(CCCC)/C(=C/C[C@H](OC(C)=O)c1cccc(OCCO)c1)c1cnc2ccccc2c1 | 0.209
CN(C)C(=O)[C@]1(Cc2ccccc2)N=C(c2ccc(OCCCO)cc2)O[C@@H]1c1ccccc1CN=[N+]=[N-] | 0.432
Cc1ccc(S[C@]2(C(=O)NCc3ccccc3)CC(=O)N(Cc3ccccc3C(F)(F)F)[C@@H]2c2ccc(CO)cc2)cc1 | -0.704
CCCN1C(=O)[C@]2(CCC(=O)OC(C)(C)C)N=C(c3ccc(OCCCO)cc3)O[C@@H]2c2ccccc21 | -0.154
C[N+](C)(C)CCCC[C@@H]1NC(=O)[C@H]2C[C@@H](C(=O)NCCCCCNC(=O)CS)[C@@H](c3cccc(OCCO)c3)N2C1=O | -0.226
CO[C@H]1O[C@H](CO)[C@@H](OC(=O)Nc2ccccc2-c2ccccc2)[C@H](OC(=O)Nc2ccccc2)[C@H]1OC(=O)Nc1ccccc1 | -1.68
CC(C)=C1C(=O)C(c2ccccc2)=C2CN3C(=O)N(CCc4ccccc4)C(=O)[C@]3(C)[C@H]21 | -0.823
C[C@]1(C(=O)O)c2ccccc2C(=O)N(Cc2cc(F)cc(C(F)(F)F)c2)[C@H]1c1ccc(CO)cc1 | 0.646
CN(C)CCCNC(=O)[C@@]1(Cc2ccccc2I)c2ccccc2C(=O)N(C2CCCCC2)[C@H]1c1ccc(CO)cc1 | -6.39
C#CCN1[C@@H](Cc2ccccc2)C(=O)O[C@H](Cc2ccccc2)[C@@H]1/C=C/C1CC1 | 0.642
CCCc1cc2c(n1CCc1ccc(Cl)cc1)C(C)C1CN(C(=O)c3ccccc3)C(C)(C(=O)OC)C21 (stereo not given) | -1.19
CN1C(=O)[C@@H]2[C@@H](CC(COc3ccccc3)=C3[C@@H](CCc4ccccc4)OB(O)C[C@@H]32)C1=O | -0.418
CC(C)(C)OC(=O)CC[C@]1(C(=O)NCC(O)CO)N=C(c2ccc(OCCCO)cc2)O[C@H]1c1ccccc1N=[N+]=[N-] (stereo not given in full) | -0.108
COc1ccc([Si](C)(C)[C@H]2[C@H](CC(=O)N3CCC[C@H]3CO)O[C@@]3(C(=O)N(Cc4ccc(N5CCCCC5=O)cc4)c4ccccc43)[C@@H]2C)cc1 | -0.369
C=CCOC(=O)[C@H]1[C@@H]2C(=O)O[C@@H](c3ccccc3)[C@@H](c3ccccc3)N2[C@@H](c2ccc(OCCOC(=O)[C@@H]3C[C@@H]4C(=O)N[C@@H](CCCC[N+](C)(C)C)C(=O)N4[C@@H]3c3ccc(O)cc3)cc2)[C@]12C(=O)Nc1ccc(I)cc12 | -0.0156
O=C(NCc1ccc(F)cc1)[C@H]1C[C@H]2C(=O)N3CCC[C@H]3C(=O)N2[C@H]1c1ccc(O)cc1 | -0.388

From PubChem BioAssay
